Compounds without any hit were thinned out: in the full panel of roughly 83,000, 20% have a hit.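 Step 1: grow cells in 96-well plates. Step 2: add test compound at a single concentration. Step 3: incubate 48 h. Step 4: record percent growth.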 Active and inactive are the calls of the source. Rule for the calls: active = growth percent below 10; inactive = the rest.
Columns and labels:
Assay in all cases: NCI-60 one-dose screen, 48 h (100 = growth as untreated, 0 = no growth, -100 = all killed)
Conditions in all cases: 10 µM unless noted
[1] = system: NCI-H23 lung
[2] = system: NCI-H226 lung
[3] = system: NCI-H322M lung
[4] = system: HOP-62 NSCLC
[5] = system: NCI-H460 lung
[6] = system: HOP-92 NSCLC
[7] = system: NCI-H522 lung
[8] = system: A549/ATCC NSCLC
[9] = system: 786-0 renal
[10] = system: COLO 205 colon

Measured: growth

O=C1C(Cl)=C(NCCN2CCOCC2)C(=O)c2ncccc21
active: [1] -41.8% | [2] -37.8% | [3] 1.09% | [4] -63% | [5] 0.786% | [7] -74% | [8] -54.3% | [10] -75.2%
inactive: [6] 72.6% | [9] 18.1%

NNC(=S)N/N=C/c1ccccn1
inactive: [1] 30.9% | [2] 34.3% | [3] 46.2% | [4] 13% | [6] 21% | [8] 46.9% | [9] 24.4% | [10] 15%
active: [5] 9.74% | [7] -14.3%

CCOC(=O)C/C(=N\Nc1cc(=O)[nH]c2ccc(Cl)cc12)C(=O)OCC
inactive: [1] 95.3% | [2] 98.2% | [3] 91.3% | [4] 101% | [5] 103% | [6] 87.5% | [7] 105% | [8] 100% | [9] 106% | [10] 121%

Brc1ccc(-c2cnc3nonc3n2)cc1
inactive: [1] 68% | [2] 100% | [3] 94% | [4] 105% | [5] 96.7% | [6] 86.9% | [7] 66% | [8] 91.9% | [9] 84.2% | [10] 71.3%

O=C1NC(=O)c2c1c1c3ccccc3[nH]c1c1oc3cc(Br)ccc3c21
inactive: [1] 76.2% | [2] 58.9% | [3] 75.7% | [4] 65.9% | [5] 36.8% | [6] 87.9% | [7] 50.6% | [8] 84.7% | [9] 81.7% | [10] 72.3%

COc1ccc2c(c1)c(-c1nonc1-c1cn(C)c3ccc(OC)cc13)cn2C
inactive: [1] 59.2% | [2] 75.1% | [3] 71.1% | [4] 32.4% | [5] 12.6% | [6] 55.6% | [7] 18.5% | [8] 39.2% | [9] 54.5% | [10] 32.9%

Cc1nc2sc(C(=O)Nc3cccc(Cl)c3)c(N)c2cc1C(O)c1ccccc1 (stereo not given)
active: [5] 6.05% | [7] 3.93%
inactive: [1] 32% | [2] 54.1% | [3] 60.2% | [4] 45.3% | [6] 77.2% | [8] 21.1% | [9] 36.8% | [10] 20.8%

Nc1ccc([N+](=O)[O-])cc1N=C/C=C/c1ccccc1
inactive: [1] 76.9% | [2] 72% | [3] 87.8% | [4] 88% | [5] 54% | [6] 82.2% | [7] 10.8% | [8] 72.7% | [9] 78.6% | [10] 65.5%

COc1cc2c(/C=C3\C(=O)Nc4ccccc43)c(C(=O)O)[nH]c2cc1C
inactive: [1] 82.5% | [2] 89.2% | [3] 105% | [4] 92% | [5] 105% | [6] 63.8% | [7] 93.5% | [8] 106% | [9] 108% | [10] 120%

CO[C@H](C(=O)[C@@H](O)[C@@H](C)O)[C@@H]1Cc2cc3cc(O[C@H]4C[C@@H](O[C@H]5C[C@@H](O)[C@H](O)C(C)O5)[C@H](O)C(C)O4)c(C)c(O)c3c(O)c2C(=O)[C@H]1O[C@H]1C[C@@H](O[C@H]2C[C@@H](O[C@H]3C[C@@H](OC)[C@H](O)C(C)O3)[C@@H](O)C(C)O2)C(O)(O)C(C)O1 (stereo not given in full)
inactive: [9] 11.2%
active: [1] 7.35% | [2] -20.8% | [3] 9.68% | [4] -3.61% | [5] 9.9% | [6] 9.37% | [7] -20.2% | [8] 3.64% | [10] -80%

Clc1nccc2c(-c3csc(-c4c[nH]c5ccccc45)n3)c[nH]c12
inactive: [1] 68.8% | [2] 39.5% | [3] 80.8% | [4] 101% | [5] 11.9% | [6] 24.3% | [7] 18.5% | [8] 29.1% | [9] 27.7% | [10] 33.3%

COc1ccc(C2=Nc3c(N)ncnc3NC(c3cccc(Nc4ccnc5cc(C(F)(F)F)ccc45)c3)C2)cc1 (stereo not given)
inactive: [1] 70.1% | [2] 64.2% | [3] 81.3% | [4] 63.7% | [5] 70.9% | [6] 31.4% | [7] 69.6% | [8] 59.8% | [9] 59.4% | [10] 62.4%

C=CC1(C)C(O[Si](C)(C)C(C)(C)C)CC2C3OC(=O)NC31c1cccc3c1[C@H](C(=O)N3C)C2(C)C (stereo not given in full)
inactive: [1] 59.7% | [2] 66.7% | [3] 78.3% | [4] 85.5% | [5] 44.7% | [6] 29.4% | [7] 44.1% | [8] 41.7% | [9] 73.6% | [10] 40.8%

CCCCCCCCCCCCCCCCOC(=O)c1c(C)[nH]c(/C=C2\N=C(c3ccc[nH]3)C=C2OC)c1C
inactive: [1] 48.8% | [3] 82.7% | [4] 54.2% | [5] 13.3% | [7] 27.1% | [8] 11% | [9] 11.3% | [10] 33.6%
active: [2] 6.67% | [6] -12.6%

CCC(C)Nc1ccc(NC(C)CC)cc1 (stereo not given)
inactive: [1] 74.5% | [2] 91.3% | [3] 86.4% | [4] 84.8% | [5] 101% | [6] 90.5% | [7] 54.9% | [8] 94.7% | [9] 74%
active: [10] 9.48%

CC/C=C\C/C=C/C=C1/C(=O)C=C[C@@H]1C/C=C\CCCC(=O)OC
inactive: [1] 24.9% | [2] 55.7% | [3] 95.8% | [4] 36.1% | [5] 76.2% | [6] 42.4% | [8] 80.8% | [10] 14.1%
active: [7] -32.3% | [9] -15%

C=C1C(=O)O[C@H]2[C@H]1CC/C(COC(=O)/C=C\C(=O)NCc1ccc(Cn3c(=O)sn(-c4ccccc4)c3=O)cc1)=C\CC[C@@]1(C)O[C@@H]21
active: [7] -5.66% | [10] 9.17%
inactive: [1] 92.1% | [2] 105% | [3] 107% | [4] 105% | [5] 96.7% | [6] 84.4% | [8] 98% | [9] 70.5%

COc1cc(C(=O)c2c(N)ncn2-c2ccccc2)cc(OC)c1OC
inactive: [1] 101% | [2] 84% | [3] 104% | [4] 77.1% | [5] 106% | [6] 96.2% | [7] 50.5% | [8] 106% | [9] 88.7% | [10] 97.4%

Nc1n[nH]c2ccc([C@@H]3Nc4cc5[nH]ncc5cc4[C@H]4C5CCC(C5)[C@@H]34)cc12 (stereo not given in full)
active: [5] 7.16% | [10] -11.9%
inactive: [1] 27.3% | [2] 15% | [3] 43% | [4] 46.9% | [6] 58.2% | [7] 13.9% | [8] 24.6% | [9] 28.3%

CCn1cc(CNc2ccc(C(=O)Nc3cc4cc(OC)c(OC)cc4c(C)n3)cc2)c(C)n1
inactive: [2] 20.5% | [3] 85.1% | [4] 12.8% | [5] 58.1% | [6] 78.6% | [8] 29.5% | [9] 70.9% | [10] 28.9%
active: [1] 9.61% | [7] -10.1%

CCN(CC)c1ccc(/C=C\c2cc(C)c3cc(C)ccc3n2)cc1
active: [6] -10.9% | [9] 2.99%
inactive: [1] 30.3% | [2] 59.5% | [3] 83% | [4] 45.6% | [5] 16.8% | [7] 28.6% | [8] 31.9% | [10] 50%

Cc1nc2sc(C(=O)Nc3ccccc3)c(N)c2cc1C(=O)/C=C/c1ccccc1
active: [2] 5.17% | [4] -26.2% | [5] -71% | [6] 6.29% | [7] -42.5% | [9] -57.2%
inactive: [1] 10.9% | [3] 10.7% | [8] 13.2% | [10] 14.2%

CCOc1ccc(NC(=O)c2cc(OC)c(OC)c(OC)c2)cc1
inactive: [1] 45.8% | [2] 68.1% | [3] 52.2% | [4] 56.2% | [5] 17.1% | [6] 44.1% | [7] 42.3% | [8] 46.6% | [9] 32.3% | [10] 11.8%

CC(=O)c1c(Nc2ccc(F)c(F)c2F)[nH]c2c(F)cc(F)cc2c1=O
active: [1] -3.83% | [2] -15.6% | [3] 4.47% | [4] -21.5% | [5] 2.98% | [6] -18.8% | [7] -11.1% | [8] 4.48% | [10] -65%
inactive: [9] 12.1%

N#Cc1c(-c2ccccc2)nc2c(c(-c3ccccc3)nn2-c2ccccc2)c1-c1ccc(N2CCOCC2)cc1
inactive: [1] 96.9% | [2] 92.7% | [3] 92.3% | [4] 95.3% | [5] 92.5% | [6] 85.8% | [7] 92% | [8] 77.2% | [9] 86.3% | [10] 79.6%

CN(C)c1ccc(C(=NO)c2ccc(N(C)C)cc2)cc1
inactive: [1] 47.3% | [2] 78.5% | [3] 81.3% | [4] 46.2% | [6] 37.8% | [8] 31.4% | [9] 57.3% | [10] 42.8%
active: [5] 7.18% | [7] -25.8%

— PubChem BioAssay (NCI)
